From PubChem BioAssay AID602208 (Johns Hopkins Ion Channel Center, 2012)
Entries with a potency or affinity are not part of this list. Active and inactive are the calls of the source.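 The calls were made as follows: active = average duplicate choline uptake below buffer control mean minus 3 SD, with a fitted dose curve; inactive = the rest.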

These compounds were tested against High affinity choline transporter 1 (Homo sapiens) (UniProt Q9GZV3) (assay: human choline transporter radiolabel uptake blockers – cell-based, 3H-choline uptake, CHT LV-AA trafficking mutant, CRC, dose response (AID 602208)). Conditions: HEK293 CHT LV-AA cells.
Sequence of High affinity choline transporter 1 (Homo sapiens) (Q9GZV3 whole entry, looked up): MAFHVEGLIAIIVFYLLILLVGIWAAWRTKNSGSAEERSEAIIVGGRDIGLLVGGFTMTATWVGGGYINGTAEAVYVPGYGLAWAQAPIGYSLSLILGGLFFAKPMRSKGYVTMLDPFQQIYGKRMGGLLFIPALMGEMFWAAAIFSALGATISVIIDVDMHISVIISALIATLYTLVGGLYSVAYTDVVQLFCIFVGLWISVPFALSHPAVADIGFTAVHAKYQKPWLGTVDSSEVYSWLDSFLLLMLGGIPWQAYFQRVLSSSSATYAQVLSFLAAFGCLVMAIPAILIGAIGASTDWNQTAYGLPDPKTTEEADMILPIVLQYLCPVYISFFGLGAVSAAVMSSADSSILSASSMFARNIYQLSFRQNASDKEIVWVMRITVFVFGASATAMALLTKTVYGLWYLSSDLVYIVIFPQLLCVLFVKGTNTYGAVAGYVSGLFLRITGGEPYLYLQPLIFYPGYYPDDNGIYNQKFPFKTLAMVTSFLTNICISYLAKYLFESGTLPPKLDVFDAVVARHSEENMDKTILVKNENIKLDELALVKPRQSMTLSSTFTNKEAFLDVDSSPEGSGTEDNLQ

outcome, inactive:
Cc1cc(NS(=O)(=O)c2ccc(NC(=O)C(C)Oc3cccc(C)c3C)cc2)nc(C)n1 (configuration not stated)
CC1CCCCC1NC(=O)c1cccc(S(=O)(=O)N2CCN(C)CC2)c1 (configuration not stated)
Cc1cc(NS(=O)(=O)c2ccc(NC(=O)c3ccc(Cl)cc3Cl)cc2)no1
Cc1cc(C)c(C(=O)Nc2ccc(S(=O)(=O)Nc3ccccn3)cc2)c(C)c1
CCN(CC)S(=O)(=O)c1cc(C(=O)Nc2nncs2)c(Cl)cc1Cl
CCc1cccc(CC)c1NC(=O)c1cccc(S(=O)(=O)N2CCN(C)CC2)c1
COc1cc(NS(=O)(=O)c2ccc(NC(=O)c3ccc(Cl)cc3Cl)cc2)ncn1
